# From PubChem
# a7 integrin act – qHTS for Activators of Integrin-Mediated Alleviation for Muscular Dystrophy; hit rate 0.064% among 350,000; Potency, µM (titrated, usually from 38.3 µM), most hits filed as activators; AID 624291, 2012; alpha7betagal myoblasts, beta-gal FDG fluorescence, 48 h; also: nearly all actives have a fitted effect of over 60% in size
#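 Alpha7betagal+/- myoblasts (passage 13) were plated 16-24 hr, then exposed to compounds (1:260 dilution of DMSO stock) for 48 hours at 37C. After MPER lysis, β-galactosidase reporter activity was read as FDG fluorescence (ex 480/em 540) after 30 minutes.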
# BRCA1 expr up – qHTS Assay to Identify Small Molecule Activators of BRCA1 Expression | MCF7-BRCA1-FFLuc reporter, luminescence, 48 h; response scale: scaled: vehicle 0%, 10 µM genistein 100% | Potency, µM (series often up to 46.1 µM), actives largely listed as activators | hit rate 1.1% among 380,000; also: nearly all actives have a fitted effect of over 80% in size
#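 Reporter cells (MCF7, BRCA1 promoter-firefly luciferase) received library compounds across a concentration series for 48 h. End-point luminescence was measured and concentration-effect curves derived after normalization.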
# Apoferritin bind – qHTS Assay for Identification of Novel General Anesthetics | Ferritin light chain (Equus caballus), P02791 | apoferritin/1-aminoanthracene competitive binding, fluorescence | Potency, µM (titrated, usually from 77.5 µM), usual class: inhibitors | hit rate 0.074% among 350,000; also: nearly all actives have a fitted effect of over 20% in size
# Target sequence (P02791 2-175 limits assumed): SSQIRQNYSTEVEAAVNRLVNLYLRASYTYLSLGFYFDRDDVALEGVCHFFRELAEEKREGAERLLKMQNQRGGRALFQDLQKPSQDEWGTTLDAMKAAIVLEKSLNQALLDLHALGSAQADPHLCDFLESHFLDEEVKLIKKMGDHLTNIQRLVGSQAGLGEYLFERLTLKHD
#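 10 uM apoferritin + 50% sat. 1-AMA, PBS; cpd 10 min RT; Ex380/Em535 endpoint; normalized to free probe vs complex; 4-param Hill fit; propofol titration as pos. ctrl.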
# PKM2 act – qHTS Assay for Activators of Human Muscle isoform 2 Pyruvate Kinase; Pyruvate kinase PKM (Homo sapiens), P14618; purified PKM2, Kinase-Glo ATP luminescence, activation; response scale: 0% is enzyme alone, no compound; Potency, µM (titrated, usually from 57.5 µM), hits mostly activators; hit rate 0.34% among 260,000; also: nearly all actives have a fitted effect of over 55% in size
# Target sequence (P14618 whole entry, looked up, canonical isoform): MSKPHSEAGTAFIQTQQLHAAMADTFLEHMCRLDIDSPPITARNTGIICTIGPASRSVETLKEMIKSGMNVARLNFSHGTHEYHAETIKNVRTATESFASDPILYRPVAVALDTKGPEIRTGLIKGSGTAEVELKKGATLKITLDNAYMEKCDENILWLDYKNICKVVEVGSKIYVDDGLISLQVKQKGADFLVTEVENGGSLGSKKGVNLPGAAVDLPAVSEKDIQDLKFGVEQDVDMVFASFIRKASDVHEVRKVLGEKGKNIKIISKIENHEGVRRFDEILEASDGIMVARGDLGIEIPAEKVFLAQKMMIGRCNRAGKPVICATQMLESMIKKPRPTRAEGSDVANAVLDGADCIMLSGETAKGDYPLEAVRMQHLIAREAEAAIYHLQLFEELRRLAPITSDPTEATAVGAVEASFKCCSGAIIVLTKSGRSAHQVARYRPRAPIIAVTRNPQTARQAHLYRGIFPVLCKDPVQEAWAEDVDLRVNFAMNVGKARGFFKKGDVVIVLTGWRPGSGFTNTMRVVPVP
#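 Purified hPK-M2 (>95%) run at intermediate activity with 0.1 mM ADP and 0.5 mM PEP in 50 mM imidazole pH 7.2, KCl, MgCl2; 1 h room temperature. ATP formed read by Kinase-Glo luminescence; normalized to uninhibited and no-enzyme controls.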
# IL2 activator – qHTS of IL-2 Activators; IL-2 activation reporter assay, cell-based qHTS; stimulated with anti-CD3/CD4/CD28 beads; in transgenic mouse T cells; activation, % (series mostly up to about 46 µM); hit rate 0.065% among 360,000; AID 652025, 2013; in the data active = activation above about 50%; inconclusive = mostly about 30% to 49%
#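 Unstimulated transgenic mouse T cells preincubated 60 min with compound, then stimulated with anti-CD3/anti-CD4-coated beads plus anti-CD28 for 18 h at 37 degrees C. IL-2 response read as EGFP and DsRed fluorescence by plate cytometry.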
# Numbers stand for hits; - = inactive; ? = inconclusive; . = not tested or not shown; [ ] = dose if it differs, or a comment. Shown are actives, neighbours in structure and some others; about 1.3% of the full set was active somewhere. Unless noted, calls follow the shape of the dose curve; as a rule, active = well fitted curve in the direction sought with a large enough effect; inconclusive = small, poorly fitted or top-dose-only effect, or another doubt; inactive = no such curve, though single readings can be large; an effect the other way counts as inactive or inconclusive.
SMILES,a7 integrin act,BRCA1 expr up,Apoferritin bind,PKM2 act,IL2 activator
Cc1ccc2oc(C(=O)N(C)Cc3ccon3)c(C)c2c1,-,8.9µM,-,.,-
CC(=O)Nc1cccc(/C(C)=N/NC(=O)c2cccs2)c1,-,?,-,-,-
CC(=O)c1ccc(NC(=O)CSCCO)cc1,-,-,-,-,-
CCS(=O)(=O)N1CC(=O)N(c2ccc(Cl)cc2)C(C)(C(=O)NC2CCCCC2)C1 (stereo not given),.,.,-,.,.
COC1C(CO)OC(n2c3c(Cl)cccc3c3c4c(c5c6cccc(Cl)c6[nH]c5c32)C(=O)NC4=O)C(O)C1O (stereo not given),-,-,.,.,62
Cc1ccc(C(=O)Nc2cccc(-c3cnc4ccccc4n3)c2)cc1,-,-,-,-,-
COc1ccc(-c2noc(-c3csc([C@@H]4C[C@H](O)[C@@H](CO)O4)n3)n2)cc1OC,.,14µM,.,.,-
COc1cc(/C=C(\C#N)c2nc3ccc(C)cc3[nH]2)cc([N+](=O)[O-])c1O,?,7.1µM,?,?,-
Fc1ccc(COc2ccc(/C=N/n3cnnc3)cc2)cc1,-,16µM,?,-,-
CCc1ccc(C(=O)COC(=O)C(Cc2c[nH]c3ccccc23)NC(=O)c2ccc(CC)cc2)cc1 (stereo not given),.,.,-,.,.
CSCC[C@H](NC(=O)[C@H](CCC(N)=O)NC(=O)[C@H](CCCCN)NC(=O)[C@H](CCCNC(=N)N)NC(=O)[C@H](Cc1ccc(O)cc1)NC(=O)[C@H](CCCNC(=N)N)NC(=O)[C@H](CO)NC(=O)[C@H](Cc1ccc(O)cc1)NC(=O)[C@H](CO)NC(=O)[C@H](CC(=O)O)NC(=O)[C@@H](NC(=O)[C@@H](N)Cc1ccccc1)[C@@H](C)O)C(=O)N[C@@H](C)C(=O)N[C@H](C(=O)N[C@@H](CCCCN)C(=O)N[C@@H](CCCCN)C(=O)N[C@@H](Cc1ccc(O)cc1)C(=O)N[C@@H](CC(C)C)C(=O)N[C@@H](C)C(=O)N[C@@H](C)C(=O)N[C@H](C(=O)N[C@@H](CC(C)C)C(=O)NCC(=O)N[C@@H](CCCCN)C(=O)N[C@@H](CCCNC(=N)N)C(=O)N[C@@H](Cc1ccc(O)cc1)C(=O)N[C@@H](CCCCN)C(=O)N[C@@H](CCC(N)=O)C(=O)N[C@@H](CCCNC(=N)N)C(=O)N[C@H](C(=O)N[C@@H](CCCCN)C(=O)N[C@@H](CC(N)=O)C(=O)N[C@@H](CCCCN)C(N)=O)C(C)C)C(C)C)C(C)C,.,.,-,.,.
COc1ccc(C(=O)O/N=C(\N)c2cccc(C)c2)cc1OC,10µM,?,-,.,-
CCCCOc1ccc(C(=O)NCCS(=O)(=O)N2CCN(c3ccccc3OC)CC2)cc1,.,.,-,.,.
C/C(=N\OC(=O)c1ccc(Cl)cc1)c1sc(-c2ccccc2)nc1C,-,4µM,-,-,-
Cc1cc2c(nn1)CCc1nonc1-2,-,-,-,-,-
Cc1ccc(-c2nn(-c3ccccc3)cc2C=C2C(=O)CC(C)(C)CC2=O)cc1,-,6.31µM,-,-,-
COc1cccc2cc(CC(=O)c3ccc(C)c(C)c3)c(=O)oc12,-,11µM,-,.,-
O=c1cc(-c2ccccc2Cl)oc2ccc([N+](=O)[O-])c(O)c12,-,-,?,-,-
C[C@H]1C(=O)N(S(=O)(=O)c2ccc([N+](=O)[O-])cc2)[C@H]1c1ccc(F)cc1,.,.,-,.,.
Cc1ccc(NC(=O)c2ccc(OC(=O)c3cc4ccccc4o3)cc2)cc1,-,4µM,-,-,-
Cc1ccc(N2CN=C(c3ccccc3)NC2=S)cc1,-,11µM,-,-,-
Cc1cccc(Nc2ccc([N+](=O)[O-])cn2)c1,?,11.2µM,?,-,-
O=C(/C=C/c1ccc(Cl)cc1)Nc1nc(-c2cccs2)ns1,.,.,-,.,.
COc1ccc(C(=O)Nc2cc3c4c(c2)CC(=O)N4CCC3)cc1,-,-,.,.,-
COc1ccccc1NC(=O)CSc1nnc(NC(=O)NC2CCCCC2)s1,.,.,-,.,.
SMILES,a7 integrin act,BRCA1 expr up,Apoferritin bind,PKM2 act,IL2 activator
N/C(=N\OC(=O)COc1ccc(Cl)cc1Cl)c1ccncc1,-,1.12µM,?,-,-
O=C(NCCC(=O)N1CCc2ccccc21)c1ccco1,-,8.9µM,-,.,-
N#Cc1c(N)n(CCNC(=O)c2cccs2)c2nc3ccccc3nc12,-,-,-,-,-
C(=C\c1ccnc2ccccc12)/c1ccccc1,.,-,.,.,.
COC1C(O)C(CO)OC1n1c(Br)nc2c(=O)[nH]c(N)nc21 (stereo not given),.,.,-,.,.
Cc1oc(=O)c(NC(=O)c2ccccc2)cc1C(=O)c1ccccc1,-,-,-,-,-
c1ccc(CSc2nccc(-c3ccco3)n2)cc1,-,-,.,.,-
O=C(COC(=O)CC12CC3CC(CC(C3)C1)C2)Nc1ncc(Cl)cc1Cl,-,-,20µM,-,-
Cc1ccc(NC(=O)CCn2nnc3ccccc32)cc1,-,11.2µM,-,-,-
Cc1ccc(N2CC(O)=C(c3ccccc3)C2=N)cc1,-,-,-,-,-
O=C(Nc1ccc(Cl)c(Cl)c1)Nc1ccccn1,-,-,-,.,-
C=C(C)C(=O)OCC1CN2C(CCC(C)C2c2ccc(Br)cc2)C(=O)O1 (stereo not given),.,.,-[15.3 µM],.,.
COc1ccc(CC(=O)N2CCc3ccccc3C2)cc1,?,-,-,.,-
Cc1ccc2c(c1)C(c1ccc(F)cc1)N(C(=O)C(C)C)CC(=O)N2 (stereo not given),.,.,-,.,.
O=C(NCCn1ccc2ccccc21)c1ccc2c(c1)OCO2,-,2.51µM,-,-,-
CCc1ccccc1NC(=O)CC(c1ccc(F)cc1)N1Cc2ccccc2C1=O (stereo not given),.,.,-,.,.
CC(C)C[C@@H](C=O)NC(=O)[C@H](CC(C)C)NC(=O)[C@H](CC(C)C)NC(=O)OCc1ccccc1,.,.,-,.,.
Brc1ccc(/C=C2\C=Cc3ccccc32)cc1,.,-,.,.,.
CC(C)n1cnc2cc(NCc3ccco3)ccc21,-[7.66 µM],10µM,-,-,-
COc1ccc(C(=O)Nc2cccc(-c3cnc4ccccc4n3)c2)cc1,-,4µM,-,-,-
O=C(/C=C/C=C/c1ccc2c(c1)OCO2)N1CCCCC1,-,8.91µM,-,.,-
CC(C)(C)/C(O)=C/c1nc2ccccc2[nH]c1=O,-,-,?,-,-
CCN1CCN(c2nnc(-n3cccc3C(=O)Nc3cccc(OC)c3)s2)CC1,.,.,-,.,.
CCCCCC/C=C/c1ccc(OC)c(C2C3C=CCC(C)C3C(=O)N2Cc2ccccc2)c1 (stereo not given),.,.,-,.,.
COc1ccc(CC(=O)Nc2ccc(S(=O)(=O)Nc3nccs3)cc2)cc1,-,-,-,14.1µM,-
Cc1ccc(NC(=O)/C=C/c2ccc([N+](=O)[O-])s2)c(C)c1,-,-,-,-,-
Cn1c(SCc2cccnc2)nc2c(c1=O)SCC2,-,-,-,28µM,-
COC(=O)CCN(C1CCCCC1)S(=O)(=O)c1ccc(S(=O)(=O)N2CCCCC2)cc1,-,-,-,28.2µM,-
